Among the data in ChEMBL document CHEMBL3433997, “St. Jude Leishmania screening dataset” (2016) are inhibition values, retold here.

Holding throughout (type): functional
In assay [1] the target is Solute carrier family 2, facilitated glucose transporter member 1 (Homo sapiens) (UniProt P11166). In words: ST_JUDE_LEISH: Cytotoxicity at 2uM final concentration against transgenic Leishmania Mexicana promastigotes LmGLUT1 that are glucose transport deficient and complemented with the human glucose transporter GLUT1. Activity is measured by DNA content using SYBR green in vitro.

Assay [2] deals with Hexose transporter 1 (Plasmodium falciparum) (UniProt O97467). In words: ST_JUDE_LEISH: Cytotoxicity at 2uM final concentration against transgenic Leishmania Mexicana promastigotes LmPfHT that are glucose transport deficient and complemented with the Plasmodium falciparum hexose transporter. Activity is measured by DNA content using SYBR green in vitro.
Assay [3] has as its target Glucose transporter (Leishmania mexicana) (UniProt O61059). In words: ST_JUDE_LEISH: Cytotoxicity at 2uM final concentration against transgenic Leishmania Mexicana promastigotes LmGT2 that are glucose transport deficient and complemented with the L. Mexicana glucose transporter 2. Activity is measured by DNA content using SYBR green in vitro.

Solute carrier family 2, facilitated glucose transporter member 1 (Homo sapiens), sequence (P11166 whole entry): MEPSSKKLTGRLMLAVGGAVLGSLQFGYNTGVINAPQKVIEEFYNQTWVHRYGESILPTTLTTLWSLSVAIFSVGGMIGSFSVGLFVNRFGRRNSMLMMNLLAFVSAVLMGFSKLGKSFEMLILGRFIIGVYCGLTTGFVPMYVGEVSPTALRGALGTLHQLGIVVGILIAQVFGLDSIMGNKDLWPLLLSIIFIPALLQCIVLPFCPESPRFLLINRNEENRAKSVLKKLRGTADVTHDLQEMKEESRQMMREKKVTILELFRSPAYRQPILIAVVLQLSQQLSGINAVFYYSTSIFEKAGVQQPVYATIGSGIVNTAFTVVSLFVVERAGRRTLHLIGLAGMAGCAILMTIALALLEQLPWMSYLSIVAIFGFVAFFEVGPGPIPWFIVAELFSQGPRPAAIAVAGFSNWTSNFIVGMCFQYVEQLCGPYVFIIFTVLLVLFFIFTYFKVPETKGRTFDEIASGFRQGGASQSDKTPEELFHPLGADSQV

For `CN1CCC(Oc2ccc(CN3CC[C@H](NC(=O)c4cccc(C#N)c4)C3)c3ccccc23)C1` (stereo partly specified), the inhibition – broadly, the drop in the measured response relative to a control, in per cent – in assay [1] is -0.8%; in assay [2] it was 1.42%; in assay [3] it was 2.12%.

Turning to `CC1Cc2ccccc2N1S(=O)(=O)c1cc(OCC(F)(F)F)ccc1OCC(F)(F)F` (stereo unspecified), the inhibition in assay [1] was found to be 4.69%; in assay [2], 3.54%; in assay [3] it was 3.67%.

`Cc1cc(N2CCN(CC3CCCCC3)CC2)nc(Nc2ccc(Br)cc2)n1`: the inhibition in assay [1] came to 1.47%; in assay [2], 3.17%; in assay [3], 0.54%.

With `COc1ccc2nccc([C@@H](O)CN3CCC(NCc4ccc(OC)c(NC=O)c4)CC3)c2c1`, the results for the inhibition in assay [1], in assay [2] and in assay [3] were 3.28%, 4.05% and 2.18%, respectively.

`Cc1cc(N[C@@H](CC(C)C)C(=O)NCCOc2ccccc2)nc(NCCc2ccccc2)n1`: the inhibition in assay [1] came out at 1.89%; in assay [2], 0.4%; in assay [3], 2.69%.

In the case of `Cc1nc(NC2=NCN(CCCN3CCOCC3)CN2)nc2c(C)cccc12`, the inhibition in assay [1] was 8.37%; in assay [2] it was 17.2%; in assay [3] it was 11%.

On to `COc1ccc2ncc(F)c(CCN3CC4CCCC4(CNCc4ccc5c(n4)NC(=O)CS5)C3)c2n1` (stereo unspecified), for which the figures for the inhibition in assay [1], in assay [2] and in assay [3] were 1.18%, 1.32% and 0.3%, respectively.

For the compound `COc1cccc(CCc2nc3c(N4CCC(Cc5ccccc5)CC4)cccc3n2CC2CNCCO2)c1` (stereo unspecified), the inhibition in assay [1] came out at 9.36%; in assay [2], 9.47%; in assay [3], 8.5%.

Regarding `CCCCCCCCNCc1c(O)ccc2ccccc12`, the inhibition worked out at 3.46% in assay [1], 3.25% in assay [2] and 5.48% in assay [3].

As to `Cc1c(C(=O)N2CCc3cc4nccc(N5CCN6CCC[C@H]6C5)c4cc32)cnn1-c1ccc(C#N)cc1`, the inhibition in assay [1] was determined as 3.57%; in assay [2], 3.55%; in assay [3] it was 2.9%.

Turning to `O=C(NCCCCN1CCC(c2ccc(C(F)(F)F)cc2C(F)(F)F)CC1)c1ccc(NC(=O)c2ccc(Cl)cc2)cc1`, the inhibition in assay [1] is 0.67%; in assay [2], 3.98%; in assay [3], -1.54%.

On to `COc1cc2c(cc1C(F)(F)F)N(C(=O)Nc1cc(OC(F)(F)F)cc(-c3cccnc3)c1)CC2`, for which the results for the inhibition in assay [1], in assay [2] and in assay [3] were -0.39%, 1.79% and -0.44%, respectively.
